Source: the supplement of paper PMC11732987, “Enantioselective OTUD7B fragment discovery through chemoproteomics screening and high-throughput optimisation” (Communications Chemistry, 2025)

Tests used:
Assay in all cases: log2 ratio of Biotin-Ahx-Ub-VS probe labelling (fragment/DMSO); higher = less target engagement (more negative = stronger competition), active = hit call of the paper (q ≤ 0.05, log2 ratio ≤ -1)
Conditions in all cases: compound concentration: 200 uM; treatment time: 3 h
ALG13 = target: T1, ALG13 (UniProt Q9NP73)
T1 sequence (whole entry): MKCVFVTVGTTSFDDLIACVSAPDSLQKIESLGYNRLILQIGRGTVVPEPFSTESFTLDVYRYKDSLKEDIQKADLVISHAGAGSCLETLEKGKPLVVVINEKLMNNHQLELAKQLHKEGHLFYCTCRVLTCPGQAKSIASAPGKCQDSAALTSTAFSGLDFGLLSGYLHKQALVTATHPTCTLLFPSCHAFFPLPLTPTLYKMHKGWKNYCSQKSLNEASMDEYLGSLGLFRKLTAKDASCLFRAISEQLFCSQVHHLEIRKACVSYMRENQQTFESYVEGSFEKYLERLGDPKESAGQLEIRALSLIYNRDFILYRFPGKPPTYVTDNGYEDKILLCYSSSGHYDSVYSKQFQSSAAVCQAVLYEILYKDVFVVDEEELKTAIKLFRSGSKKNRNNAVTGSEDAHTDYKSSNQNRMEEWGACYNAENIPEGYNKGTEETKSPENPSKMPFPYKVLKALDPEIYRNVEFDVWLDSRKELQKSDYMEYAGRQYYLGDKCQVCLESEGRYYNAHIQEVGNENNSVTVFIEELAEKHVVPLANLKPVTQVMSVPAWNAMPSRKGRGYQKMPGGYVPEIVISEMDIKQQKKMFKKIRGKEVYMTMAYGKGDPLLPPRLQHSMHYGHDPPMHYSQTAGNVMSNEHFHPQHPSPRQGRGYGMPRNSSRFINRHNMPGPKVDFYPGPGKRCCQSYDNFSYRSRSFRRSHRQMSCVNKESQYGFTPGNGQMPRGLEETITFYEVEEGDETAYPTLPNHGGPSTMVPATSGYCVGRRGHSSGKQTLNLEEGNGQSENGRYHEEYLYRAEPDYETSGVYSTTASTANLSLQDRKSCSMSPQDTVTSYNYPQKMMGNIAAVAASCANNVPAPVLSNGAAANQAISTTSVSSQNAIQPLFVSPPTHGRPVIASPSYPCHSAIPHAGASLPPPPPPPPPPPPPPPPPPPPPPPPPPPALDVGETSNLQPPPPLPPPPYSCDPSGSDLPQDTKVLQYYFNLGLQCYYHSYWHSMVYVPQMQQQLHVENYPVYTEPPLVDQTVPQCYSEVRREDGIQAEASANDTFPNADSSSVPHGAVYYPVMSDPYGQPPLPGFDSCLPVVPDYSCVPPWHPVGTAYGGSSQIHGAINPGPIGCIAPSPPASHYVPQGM
Summary of the method: (§1)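 Fragment (200 µM) or vehicle was incubated for 3 h with triplicate HEK293T lysate samples of 495 µg, which were then treated with Biotin-Ahx-Ub-VS at 0.5 µM final for 1 h. Labelled DUBs were enriched on NeutrAvidin, digested with LysC and trypsin, and analysed by diaPASEF LC-MS/MS. Values are average log2 fragment/vehicle ratios from an unpaired t-test on global-median-normalised Spectronaut label-free quantities, using proteins with ≥2 unique peptides.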

ATXN3 = ATXN3 (UniProt P54252)
Sequence of ATXN3 (P54252 whole entry): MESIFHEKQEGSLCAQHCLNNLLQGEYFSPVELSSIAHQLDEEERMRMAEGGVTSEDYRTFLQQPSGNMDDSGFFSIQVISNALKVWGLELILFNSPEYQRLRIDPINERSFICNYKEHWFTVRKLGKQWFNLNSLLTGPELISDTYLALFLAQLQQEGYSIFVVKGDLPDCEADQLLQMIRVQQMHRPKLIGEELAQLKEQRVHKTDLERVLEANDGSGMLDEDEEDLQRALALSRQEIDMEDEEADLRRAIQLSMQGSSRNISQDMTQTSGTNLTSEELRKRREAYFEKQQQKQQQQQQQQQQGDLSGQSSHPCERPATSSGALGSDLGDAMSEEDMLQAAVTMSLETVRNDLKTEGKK
Summary of the method: as §1

BAP1 = target: T2, BAP1 (UniProt Q92560)
T2 sequence (whole entry): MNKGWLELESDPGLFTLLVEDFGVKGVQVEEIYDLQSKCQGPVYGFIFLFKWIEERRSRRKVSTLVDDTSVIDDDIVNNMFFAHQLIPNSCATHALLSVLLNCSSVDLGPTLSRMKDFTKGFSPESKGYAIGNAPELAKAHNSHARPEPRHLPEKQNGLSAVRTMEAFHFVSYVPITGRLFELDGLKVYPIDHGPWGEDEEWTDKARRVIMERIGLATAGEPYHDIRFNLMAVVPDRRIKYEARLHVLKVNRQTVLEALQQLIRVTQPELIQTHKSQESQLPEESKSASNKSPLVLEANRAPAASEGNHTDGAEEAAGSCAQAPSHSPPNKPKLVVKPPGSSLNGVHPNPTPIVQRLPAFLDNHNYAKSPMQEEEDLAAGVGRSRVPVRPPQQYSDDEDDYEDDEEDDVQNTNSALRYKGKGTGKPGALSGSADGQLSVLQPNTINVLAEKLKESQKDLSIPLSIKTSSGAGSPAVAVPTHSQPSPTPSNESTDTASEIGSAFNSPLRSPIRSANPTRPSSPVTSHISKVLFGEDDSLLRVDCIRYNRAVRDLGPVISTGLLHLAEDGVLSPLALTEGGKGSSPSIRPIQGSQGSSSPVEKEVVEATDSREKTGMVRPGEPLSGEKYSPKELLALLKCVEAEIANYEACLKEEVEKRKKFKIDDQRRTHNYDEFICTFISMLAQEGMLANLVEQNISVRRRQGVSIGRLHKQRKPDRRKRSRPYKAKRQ
Summary of the method: as §1

EIF3F = EIF3F (UniProt O00303)
Sequence of EIF3F (O00303 whole entry): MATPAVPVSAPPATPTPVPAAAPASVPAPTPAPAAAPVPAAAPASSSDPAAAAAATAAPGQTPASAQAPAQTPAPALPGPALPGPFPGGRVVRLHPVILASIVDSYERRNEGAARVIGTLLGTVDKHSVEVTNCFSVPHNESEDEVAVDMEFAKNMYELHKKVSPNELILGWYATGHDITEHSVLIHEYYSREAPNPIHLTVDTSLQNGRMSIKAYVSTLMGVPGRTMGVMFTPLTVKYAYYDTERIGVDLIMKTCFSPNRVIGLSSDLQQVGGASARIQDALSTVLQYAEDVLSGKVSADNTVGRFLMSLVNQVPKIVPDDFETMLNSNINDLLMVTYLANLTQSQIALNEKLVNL
Summary of the method: as §1

EIF3H = EIF3H (UniProt O15372)
Sequence of EIF3H (O15372 whole entry): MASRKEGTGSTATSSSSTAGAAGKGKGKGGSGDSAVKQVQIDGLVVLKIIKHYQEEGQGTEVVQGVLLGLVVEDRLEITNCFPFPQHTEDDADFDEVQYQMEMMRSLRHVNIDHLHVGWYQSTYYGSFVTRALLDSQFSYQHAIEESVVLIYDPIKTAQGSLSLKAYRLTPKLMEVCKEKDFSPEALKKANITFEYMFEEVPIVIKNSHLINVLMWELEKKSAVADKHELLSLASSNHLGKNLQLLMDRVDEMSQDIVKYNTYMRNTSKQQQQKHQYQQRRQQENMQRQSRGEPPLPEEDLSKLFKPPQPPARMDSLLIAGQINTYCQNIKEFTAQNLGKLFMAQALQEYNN
Summary of the method: as §1

FAM105A = target: T3, FAM105A (UniProt Q9NUU6)
T3 sequence (whole entry): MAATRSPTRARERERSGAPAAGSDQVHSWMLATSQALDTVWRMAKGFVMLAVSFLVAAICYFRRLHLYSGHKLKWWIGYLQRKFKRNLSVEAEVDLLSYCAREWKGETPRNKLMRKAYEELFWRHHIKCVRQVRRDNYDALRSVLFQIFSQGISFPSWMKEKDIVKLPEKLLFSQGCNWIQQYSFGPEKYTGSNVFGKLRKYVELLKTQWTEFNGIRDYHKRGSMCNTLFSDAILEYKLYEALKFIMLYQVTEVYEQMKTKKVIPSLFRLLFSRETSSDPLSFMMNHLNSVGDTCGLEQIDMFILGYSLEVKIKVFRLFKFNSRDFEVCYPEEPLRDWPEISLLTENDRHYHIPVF
Summary of the method: as §1

OTUB1 = OTUB1 (UniProt Q96FW1)
Sequence of OTUB1 (Q96FW1 whole entry): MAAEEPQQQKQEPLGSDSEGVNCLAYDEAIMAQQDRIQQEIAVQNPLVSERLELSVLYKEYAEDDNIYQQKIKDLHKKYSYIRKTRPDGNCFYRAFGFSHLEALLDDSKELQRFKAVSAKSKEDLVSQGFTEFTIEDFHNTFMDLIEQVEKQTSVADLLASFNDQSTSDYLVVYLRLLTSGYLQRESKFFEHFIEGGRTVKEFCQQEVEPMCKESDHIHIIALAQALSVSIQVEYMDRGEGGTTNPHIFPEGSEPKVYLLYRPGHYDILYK
Summary of the method: as §1

OTUD4 = target: T4, OTUD4 (UniProt Q01804)
T4 sequence (whole entry): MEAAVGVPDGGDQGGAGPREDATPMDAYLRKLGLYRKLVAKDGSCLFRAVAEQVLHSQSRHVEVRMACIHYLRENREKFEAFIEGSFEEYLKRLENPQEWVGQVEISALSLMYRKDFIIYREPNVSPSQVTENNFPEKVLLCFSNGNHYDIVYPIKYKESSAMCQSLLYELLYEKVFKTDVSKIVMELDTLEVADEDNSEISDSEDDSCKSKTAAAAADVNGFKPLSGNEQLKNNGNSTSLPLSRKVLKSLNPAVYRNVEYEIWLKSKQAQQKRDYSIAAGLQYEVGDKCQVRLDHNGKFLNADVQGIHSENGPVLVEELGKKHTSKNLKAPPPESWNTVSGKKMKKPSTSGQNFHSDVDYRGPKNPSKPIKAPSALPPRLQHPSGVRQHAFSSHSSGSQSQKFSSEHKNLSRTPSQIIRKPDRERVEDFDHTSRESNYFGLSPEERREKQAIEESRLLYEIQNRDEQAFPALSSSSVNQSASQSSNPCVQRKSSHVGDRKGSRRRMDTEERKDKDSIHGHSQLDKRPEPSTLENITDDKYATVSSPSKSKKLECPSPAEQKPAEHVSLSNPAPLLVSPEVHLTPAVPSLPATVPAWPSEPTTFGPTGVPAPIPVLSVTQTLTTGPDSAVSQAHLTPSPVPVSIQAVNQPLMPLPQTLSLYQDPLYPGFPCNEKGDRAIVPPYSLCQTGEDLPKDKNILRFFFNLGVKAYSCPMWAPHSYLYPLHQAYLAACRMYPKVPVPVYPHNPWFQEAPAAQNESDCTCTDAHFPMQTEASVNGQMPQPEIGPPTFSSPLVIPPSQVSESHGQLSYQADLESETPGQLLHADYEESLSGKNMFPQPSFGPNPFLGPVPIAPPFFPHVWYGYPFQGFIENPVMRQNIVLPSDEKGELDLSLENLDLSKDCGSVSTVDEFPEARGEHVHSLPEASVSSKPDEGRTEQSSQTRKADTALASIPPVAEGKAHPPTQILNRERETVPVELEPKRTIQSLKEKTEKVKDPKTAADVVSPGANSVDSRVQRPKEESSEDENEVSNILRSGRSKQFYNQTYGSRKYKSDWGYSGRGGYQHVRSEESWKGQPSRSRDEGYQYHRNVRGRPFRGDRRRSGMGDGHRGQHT
Summary of the method: as §1

OTUD5 = target: T5, OTUD5 (UniProt Q96G74)
T5 sequence (whole entry): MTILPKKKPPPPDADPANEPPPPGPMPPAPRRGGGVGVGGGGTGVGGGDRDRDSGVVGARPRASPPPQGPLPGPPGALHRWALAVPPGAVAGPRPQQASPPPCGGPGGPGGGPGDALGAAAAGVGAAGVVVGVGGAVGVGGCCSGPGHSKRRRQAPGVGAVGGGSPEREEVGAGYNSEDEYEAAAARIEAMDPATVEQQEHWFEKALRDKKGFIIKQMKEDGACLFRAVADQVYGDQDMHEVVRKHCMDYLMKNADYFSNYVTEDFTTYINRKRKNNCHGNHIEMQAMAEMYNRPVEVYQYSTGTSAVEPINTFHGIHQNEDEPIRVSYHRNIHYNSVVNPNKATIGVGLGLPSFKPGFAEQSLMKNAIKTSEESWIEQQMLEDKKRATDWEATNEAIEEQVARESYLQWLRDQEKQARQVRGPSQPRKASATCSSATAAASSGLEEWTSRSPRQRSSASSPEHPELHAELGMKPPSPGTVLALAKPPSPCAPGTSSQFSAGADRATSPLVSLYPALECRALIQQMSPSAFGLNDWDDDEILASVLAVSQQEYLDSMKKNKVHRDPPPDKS
Summary of the method: as §1

Measured: log2 ratio of Biotin-Ahx-Ub-VS probe labelling

CC1(NC(=O)CCl)CCS(=O)(=O)C1 (centres undefined)
active: BAP1 -1.37
inactive: ALG13 -0.0745 | ATXN3 -0.753 | EIF3F -0.345 | EIF3H 0.186 | FAM105A 0.0573 | OTUB1 -0.246 | OTUD4 -0.934 | OTUD5 -0.673
